Inconclusive results are not listed. A call without a number means that no potency is given here. Active and inactive are the calls of the source. Calls follow the shape of the dose curve; as a rule, active = well fitted inhibition curve with a large enough effect; inconclusive = small, poorly fitted or top-dose-only effect; inactive = flat fitted curve, though single readings scatter.
Potency is read from the fitted curve at half-maximal effect.

For the test, the target named is Glutathione peroxidase 1 (Homo sapiens) (UniProt P07203). The test can be described thus: Primary qHTS Assay for Inhibitors of Recombinant Selenoprotein Glutathione Peroxidase 1 (GPX1) (AID 1845191). Also: nearly all actives have a fitted effect of over 65% in size. To be noted: recombinant GPX1, GR-coupled NADPH fluorescence, 15 min; series mostly up to 48.8 µM. An excerpt: Assay Provider: Elias S.J. Arner MD PhD.
Glutathione peroxidase 1 (Homo sapiens), sequence (P07203 whole entry, looked up): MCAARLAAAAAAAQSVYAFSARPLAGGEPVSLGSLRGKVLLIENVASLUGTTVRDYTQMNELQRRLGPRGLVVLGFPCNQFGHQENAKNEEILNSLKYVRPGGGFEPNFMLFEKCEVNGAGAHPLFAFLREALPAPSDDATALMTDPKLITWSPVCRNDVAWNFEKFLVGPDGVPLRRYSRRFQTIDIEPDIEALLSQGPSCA
Department of Medical Biochemistry and Biophysics
Karolinska Institutet, Solna, Stockholm, Sweden
Selenoprotein glutathione peroxidases (GPX), like the ubiquitously expressed GPX1 and the ferroptosis modulator GPX4, enact their antioxidant activities by reducing hydroperoxides using glutathione. […] GPX1 and GPX4 inhibitors have thus shown promise as anti-cancer agents. Existing inhibitors are often promiscuous, or modulate GPX activity only indirectly, so novel direct inhibitors identified through screening against GPX1 and GPX4 could be valuable. Here, we developed optimized glutathione reductase (GR)-coupled GPX assays for the biochemical high-throughput screen (HTS) of almost 12,000 compounds with known mechanisms of action. Initial hits were triaged using a GR counter-screen, assessed for isoform specificity using a separate GPX2 assay, and were assessed for general selenocysteine-targeting activity using a thioredoxin reductase (TXNRD1) assay. With this suite of assays, we identified novel GPX1/GPX2- and GPX4-specific inhibitors and can here present a validated pipeline for future discovery research for selenoprotein-targeting agents.
SEQUENCE No. (e.g., 1, 2, 3, etc.); […] (e.g., Cells, Incubation, Reagent, etc.); VALUE; DESCRIPTION.
1; Reagent 1; 3 uL; GPx1 enzyme or no enzyme control in 1536-well, black, solid Greiner assay plate.
2; Compound; 25 nL; Kalypsis pin tool (Wako USA) equipped with a 1536-well pin head.
3; Incubation; 30 min; room temperature.
4; Reagent 2; 1 uL; 10 nM GPX1, 1 mM GSH, 0.5 mM CHP, 0.5 mM NADPH, 100 nM GR, 0.01% BSA substrate
5; Detection; Fluorescence; ViewLux microplate reader, excitation 340 nm and emission 450 nm.
6; Incubation; 15 min; room temperature.
7; Detection; Fluorescence; ViewLux microplate reader, excitation 340 nm and emission 450 nm.
NOTES (numbers refer to Sequence numbers above)
1. 3 uL of 16.66 nM GPX1 and 0.016% BSA in assay buffer (50 mM Tris-HCl, 2 mM EDTA (pH 7.5), 150 mM NaCl) was added to columns 3-48 of 1536-well assay plates using a BioRAPTR Flying Reagent Dispenser (Let's Go Robotics (LGR), Carlsbad, CA). A no-enzyme control (0.01% BSA in TES assay buffer) was added to columns 1-2.
2. 25 nL of test compounds and DMSO controls were added to each well with a pin tool (Kalypsys).
3. The assay plates were incubated for 30 minutes at room temperature.
4. 1 uL of master mix (500 nM glutathione reductase (GR), 5 mM reduced glutathione (GSH), 2.5 mM NADPH in assay buffer) was added. 1 uL of cumene hydroperoxide (CHP) ([2.5 mM] in 50% EtOH) was then added within 5 minutes to initiate the reaction. Final concentrations were: 10 nM GPX1, 1 mM GSH, 0.5 mM CHP, 0.5 mM NADPH, 100 nM GR, 0.01% BSA.
5. Initial fluorescence readout (t=0) at 340/450 nm was measured using a ViewLux multimodal detector (PerkinElmer, Waltham, MA).
7. Endpoint fluorescence readout (t=15) at 340/450 nm was measured 15 min after room temperature incubation.
In the case of `CN(C)c1ccc(C2Nc3ccc4ccccc4c3C3=C2C(=O)CC(C)(C)C3)cc1Br` (stereo not given), the Potency result was “inactive”.
Consider `Cc1cc([C@@H](C)Nc2ccccc2C(=O)O)c2nc(N3CCOCC3)cc(=O)n2c1`, for which the Potency result is “inactive”.
With `O=C(O)CCc1ccc(NCc2cccc(Oc3ccccc3)c2)cc1` the entry was “inactive”.
As for `Cc1ccc(-n2nc(C(C)(C)C)cc2NC(=O)Nc2ccc(OCCN3CCOCC3)c3ccccc23)cc1`, the Potency result was “inactive”.
Take `Nc1ncnc2nc(-c3ccc(N4CCOCC4)nc3)cc(-c3cccc(Br)c3)c12`: the Potency entry was “inactive”.
Regarding `C[C@@H]1CN(Cc2ccc(F)cc2)[C@@H](C)CN1C(=O)c1cc2c(C(=O)C(=O)N(C)C)cn(C)c2cc1Cl`, the Potency result is “inactive”.
As to `CNCc1ccc(-c2[nH]c3cc(F)cc4c3c2CCNC4=O)cc1`, the Potency is 20.2 µM (active).
Turning to `CC(C)OC(=O)C1=CN(C(=O)c2ccc(F)c(F)c2)CC(C)(C)c2c1[nH]c1ccccc21`, the Potency result is “inactive”.
With `COc1cc2c(cc1OC)CN(CCc1ccc(NC(=O)c3cccc4c(=O)c5cccc(OC)c5[nH]c34)cc1)CC2` the entry was “inactive”; with `Cc1cnc(Nc2ccc(OCCN3CCCC3)cc2)nc1Nc1cccc(S(=O)(=O)NC(C)(C)C)c1`, “inactive”; with `CCOc1cc(C(=O)Nc2ccc(Cl)c(-c3nc4ccccc4[nH]3)c2)cc(OCC)c1OCC`, “inactive”.
Consider `NC(=O)c1ccc(-c2nc(-c3ccc4c(c3)OCO4)c(-c3ccccn3)[nH]2)cc1`, for which the Potency result was “inactive”.
In the case of `CCC(C)N(C)C(=O)c1cc2ccccc2c(-c2ccccc2Cl)n1` (stereo not given), the Potency entry is “inactive”.
In the case of `CC(=O)NC(C)c1ccc(Oc2ccc(OC(C)C)cc2)cc1` (stereo not given), the Potency entry was “inactive”.
For the molecule `O=c1ncn2nc(Sc3ccc(F)cc3F)ccc2c1-c1c(Cl)cccc1Cl`, the Potency result was “inactive”.
With `CN1CCN(CCCN2c3ccccc3Sc3ccc(C(F)(F)F)cc32)CC1` the entry was “inactive”; with `N[C@@H]1CONC1=O`, “inactive”.
Take `CNC(=O)c1ccc(N2C(=S)N(c3ccc(C#N)c(C(F)(F)F)c3)C(=O)C2(C)C)cc1F`: the Potency result was “inactive”.
With `CCc1cncnc1N1CCN(Cc2nc3ccc(C(F)(F)F)cc3[nH]2)CC1`, the Potency result is “inactive”.
With `Oc1cccc(-c2nc(N3CCOCC3)c3oc4ncccc4c3n2)c1`, the Potency result is “inactive”.
In the case of `Cc1ccccc1C(OCCN(C)C)c1ccccc1` (stereo not given), the Potency result is “inactive”.
`CCN(CC)CCCC(C)Nc1nc(C)cc(Nc2ccc3nc(C)cc(N)c3c2)n1` (stereo not given): the Potency result is “inactive”.
To `NC(=O)c1ccc(-c2nc(-c3ccc4c(c3)OCCO4)c(-c3ccccn3)[nH]2)cc1` belongs “inactive”; to `N=c1nc(N2CCCCC2)cc(N)n1O`, “inactive”.
With `Cc1cccc(-c2nn(C(=S)Nc3ccccc3)cc2-c2ccnc3ccccc23)n1` the entry was “inactive”; with `COc1c(Cl)cc2c([nH]c3cnccc32)c1NC(=O)c1cccnc1C`, “inactive”; with `CCc1cc(Nc2nccc(-c3c(-c4ccc(OC)c(C(=O)Nc5c(F)cccc5F)c4)nc4ccccn34)n2)c(OC)cc1N1CCC(N2CCN(S(C)(=O)=O)CC2)CC1`, “inactive”.
Turning to `COc1cc(Oc2ccnc3cc(OC)c(OC)cc23)ccc1NC(=O)NC(C)c1nccs1` (stereo not given), the Potency entry was “inactive”.
To `Cn1cnc2c(F)c(Nc3ccc(Br)cc3Cl)c(C(=O)NOCCO)cc21` belongs “inactive”; to `CC(=O)Oc1ccccc1C(=O)O`, “inactive”; to `CN[C@@H](C)C(=O)N[C@H]1CCCC[C@H]2CC[C@@H](C(=O)N[C@@H](c3ccccc3)c3cn(CCCCc4ccc(CCCCn5cc([C@@H](NC(=O)[C@@H]6CC[C@@H]7CCCC[C@H](NC(=O)[C@H](C)NC)C(=O)N76)c6ccccc6)nn5)cc4)nn3)N2C1=O`, “inactive”.
`CC(c1cc2ccccc2s1)N(O)C(N)=O` (stereo not given): the Potency entry is “inactive”.
Regarding `Fc1ccc(Cl)cc1-c1nc(Nc2ccncc2)c2nccnc2n1`, the Potency result was “inactive”.
As to `Cc1[nH]c(=O)c(C#N)cc1-c1ccncc1`, the Potency entry is “inactive”.
On to `CS(=O)(=O)c1ccc(C(=O)Nc2ccc(Cl)c(-c3ccccn3)c2)c(Cl)c1`, for which the Potency result is “inactive”.
On to `Cn1cc(-c2ccc3nnc(C(F)(F)c4ccc5ncccc5c4)n3n2)cn1`, for which the Potency entry was “inactive”.
`COc1nc(-c2ccc3c(c2)OCO3)n(-c2ccc(NC(=O)CSc3ccccc3)cc2)n1`: the Potency result was “inactive”.
Take `Cc1cnc(NC(=O)C2=C(O)c3ccccc3S(=O)(=O)N2C)s1`: the Potency entry is “inactive”.
With `O=C(c1cc(Cc2n[nH]c(=O)c3ccccc23)ccc1F)N1CCN(C(=O)C2CC2)CC1`, the Potency result was “inactive”.
On to `COc1ccccc1[C@H](c1cccc2ccccc12)[C@@](C)(C#N)C(=O)N1CCC(c2cccc(C(F)(F)F)c2)CC1`, for which the Potency entry is “inactive”.
